# CYP2C19 inh = inhibitors of human CYP2C19; P33261; CYP2C19 Supersomes, luciferin-H EGE luminescence, 30 min; inhibition, % at 5 µM; actives 21% (n = 96,000); AID 778;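 active means CYP2C19 inhibition above a set limit at 5 µM in the primary screen, cut at about 50% in these data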
# Target sequence (P33261 whole entry, looked up): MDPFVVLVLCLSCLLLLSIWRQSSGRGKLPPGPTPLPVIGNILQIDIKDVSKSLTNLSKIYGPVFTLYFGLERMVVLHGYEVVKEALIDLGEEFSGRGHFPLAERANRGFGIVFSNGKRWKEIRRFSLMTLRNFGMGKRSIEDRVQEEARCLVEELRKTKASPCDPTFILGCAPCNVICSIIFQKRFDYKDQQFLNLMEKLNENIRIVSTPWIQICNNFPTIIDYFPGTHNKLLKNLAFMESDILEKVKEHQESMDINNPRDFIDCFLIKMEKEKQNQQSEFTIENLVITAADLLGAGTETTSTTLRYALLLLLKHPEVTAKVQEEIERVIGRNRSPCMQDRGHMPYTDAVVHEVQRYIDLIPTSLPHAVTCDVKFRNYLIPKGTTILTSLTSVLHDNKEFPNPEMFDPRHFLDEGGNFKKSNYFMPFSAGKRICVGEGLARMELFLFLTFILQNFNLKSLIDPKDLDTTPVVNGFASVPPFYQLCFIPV
# CYP2C9 act = activators of human CYP2C9; P11712; recombinant CYP2C9, luciferin-H conversion, luminescence; hits give high values; factor 1 = untreated enzyme, 0 = blocked; activation factor at 5 µM; actives 1.4% (n = 96,000);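 active means activation factor of 2 or more for CYP2C9 at a 5 µM dose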
# CYP2C19 act = increases human CYP2C19 enzyme activity | recombinant CYP2C19, luciferin-H EGE luminescence; hits give high values; 0 = fully inhibited enzyme, 1 = untreated enzyme | activation factor at 5 µM | 96,000 tested, under 10 active | AID 1025;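 active means activation factor of at least 2 at 5 µM in the primary screen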
# CYP2C9 inh = inhibitors of human CYP2C9. inhibition, % at 5 µM. AID 777. actives 20% (n = 96,000). P11712. CYP2C9 Supersomes, luciferin-H conversion, luminescence;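 active means blocking of liver enzyme CYP2C9 beyond about 50% at 5 µM, limit read from the data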
# Hits are given with their value; - = inactive. This is a sample that favours compounds with a hit; in the whole collection about 31% have one here.
SMILES,CYP2C19 inh,CYP2C9 act,CYP2C19 act,CYP2C9 inh
CCOC(=O)c1c(C)n(Cc2ccccc2)c2ccc(OCC(O)CN3C(=O)CNC3=O)cc12 (centres undefined),68.5,-,-,87.4
CCC(=NCCO)c1c(O)n(-c2ccccc2)c(=O)[nH]c1=O,-,-,-,-
CN(C)C1(CNC(=O)c2ccc(Cl)c(S(=O)(=O)NCc3ccco3)c2)CCCCC1,-,-,-,-
COc1cc(CN2CCN(C(=O)COc3ccccc3)CC2)cc(OC)c1OC,-,-,-,-
Cc1cccc(C)c1NC(=O)c1cccn(Cc2ccc3c(c2)OC(F)(F)O3)c1=O,68.2,-,-,-
O=C(COc1ccccc1)N1CCN(C2CCCC2)CC1,64.3,-,-,-
Cn1c2ccccc2c2c(C(=O)N3CCC4(CC3)OCCO4)cn(C3CCCC3)c(=O)c21,-,-,-,72.1
Cc1nc2cc(C(=O)N3CCC4(CC3)OCCO4)ccc2n1-c1ccc(Br)cc1,-,-,-,-
Cn1c(=O)cc(SCC(=O)N2CCC3(CC2)OCCO3)c2ccccc21,-,2.1,-,-
COc1ccc(CN2CCN(C(=O)COc3cccc(C)c3)CC2)c(OC)c1,-,-,-,-
Cc1oc(-c2cccs2)nc1CSCC(=O)N1CCC2(CC1)OCCO2,-,-,-,-
CCn1c(C)c(C(=O)O)c2cc(OC)ccc21,-,-,-,-
O=C1CN=C(c2ccccc2)c2ccccc2N1Cc1ccc(C(F)(F)F)cc1,-,-,-,-
CCCCCCn1c(O)c(C=NC2CCN(Cc3ccccc3)CC2)c(=O)[nH]c1=O,-,-,-,72.8
CC(=O)c1c(C)[nH]c(C(=O)N2CCC3(CC2)OCCO3)c1C,54.2,-,-,-
Nc1c(C(=O)NCCc2ccccc2)c2nc3ccccc3nc2n1CCN1CCOCC1,67.2,-,-,97.1
CC1CCCC(NC(=O)COC(=O)Cc2ccccc2)C1C (centres undefined),-,-,-,-
CN(C)c1ccc(N=Cc2c(O)n(CCC3=CCCCC3)c(=O)[nH]c2=O)cc1,-,-,-,-
COC(=O)c1c(C)n(Cc2ccc3c(c2)OCO3)c2ccc(O)cc12,81.6,-,-,78.9
CCOc1cc(C(=O)N2CCC3(CC2)OCCO3)cc(OCC)c1OCC,-,-,-,-
CC1CCC(C(C)C)C(OP(N)(=O)c2ccccc2)C1 (centres undefined),83.2,-,-,65.4
CC1(C)CC(n2[nH]c(=O)c3c2NC(=O)CSC3c2ccc(F)cc2)CCO1 (centres undefined),-,-,-,-
O=C(COc1ccccc1)N1CCN(C/C=C/c2ccccc2)CC1,62.7,-,-,70.4
CNC(=O)Oc1ccc2c(c1)C(=O)c1ccccc1CO2,60.6,-,-,-
CN(C)c1ccc(P(=S)(N(C)C)N(C)C)cc1,95.4,-,-,-
SMILES,CYP2C19 inh,CYP2C9 act,CYP2C19 act,CYP2C9 inh
CC(C)Sc1nnc([C@@H](N)Cc2ccccc2)o1,-,-,-,-
Cc1occc1C(=O)N1CCC2(CC1)OCCO2,-,-,-,-
O=C(c1cc(-c2ccccc2)nc2ccccc12)N1CCC2(CC1)OCCO2,56.6,-,-,-
CC(C)CCNC(=O)c1c(N)n(CC2CCCO2)c2nc3ccccc3nc12 (centres undefined),61.0,-,-,95.3
CC1(C)COC(Nc2cccc(Cl)c2)=N1,-,-,-,76.2
CC1(C)CSC(Nc2ccc(F)c(Cl)c2)=N1,-,-,-,-
O=c1[nH]c(=O)n(CCC2=CCCCC2)c(O)c1C=NCCN1CCNCC1,-,-,-,-
CCC(NC(=O)OC(C)(C)C)C(=O)Oc1cc(C)cc2oc(=O)c3c(c12)CCC3 (centres undefined),-,-,-,-
Cn1cc(CCC(=O)N2CCC3(CC2)OCCO3)c2ccccc21,98.5,-,-,-
O=C(c1cc(Br)ccc1Cl)N1CCC2(CC1)OCCO2,97.5,-,-,54.0
O=C(Cc1cccs1)N1CCC2(CC1)OCCO2,80.4,-,-,-
CCOC(=O)c1[nH]c(C)c(C(=O)N2CCC3(CC2)OCCO3)c1C,-,-,-,-
Cc1cc(C)nc(/N=C(\N)c2c(O)[nH]c(=O)[nH]c2=O)n1,-,-,-,-
CC(=NCCN1CCOCC1)c1c(O)n(C2CCCCC2)c(=O)[nH]c1=O,-,-,-,-
O=C(COc1ccc(Cl)cc1)N1CCN(C/C=C/c2ccccc2)CC1,-,-,-,-
O=C(Nc1cccc(C(F)(F)F)c1)c1cccn(Cc2ccc3c(c2)OC(F)(F)O3)c1=O,-,-,-,64.8
Cn1c(=O)cc(OCC(=O)N2CCC3(CC2)OCCO3)c2ccccc21,-,-,-,-
Cn1c(=O)cc(OCCCC(=O)N2CCC3(CC2)OCCO3)c2ccccc21,-,-,-,-
CC(C)Sc1nnc([C@@H](N)Cc2c[nH]c3ccccc23)o1,77.3,-,-,-
O=C(Cc1ccccc1)N1CCN(C2CCCC2)CC1,-,-,-,-
O=C(c1ccc2c(c1)OCO2)N1CCC2(CC1)OCCO2,88.1,-,-,-
CCC(=NCc1ccc2c(c1)OCO2)c1c(O)n(C2CCCCC2)c(=O)[nH]c1=O,99.3,-,-,100.0
CCNCC1(c2ccc(OC)c(OC)c2)CCCC1,-,-,-,-
CCOC(=O)c1c(C)n(Cc2ccc3c(c2)OCO3)c2ccc(O)cc12,-,-,-,-
CCCCSC1=NN1c1nc(N)nc(C)c1CC,-,-,-,-
SMILES,CYP2C19 inh,CYP2C9 act,CYP2C19 act,CYP2C9 inh
CC(NC1CCCCC1)C(O)C12CC3CC(CC(C3)C1)C2 (centres undefined),-,-,-,-
COc1ccc(CCNC(=O)c2c(N)n(CCN3CCOCC3)c3nc4ccccc4nc23)cc1,-,-,-,50.3
CCC(=NCCO)c1c(O)n(C2CCCCC2)c(=O)[nH]c1=O,61.4,-,-,-
Cc1cc(C(=O)N2CCC3(CC2)OCCO3)cs1,74.1,-,-,-
CCOC(=O)c1c(C)n(COCCO)c2ccc(O)cc12,-,-,-,-
CCOC(=O)c1c(C)n(Cc2ccco2)c2ccc(O)cc12,55.5,-,-,-
O=C(c1cccn2c(=O)c3ccccc3nc12)N1CCC2(CC1)OCCO2,-,-,-,-
COc1ccc(OC)c(CN2CCN(C(=O)COc3cccc(C)c3)CC2)c1,61.7,-,-,-
COc1ccc(S(=O)(=O)Cc2ccc(C(=O)N3CCC4(CC3)OCCO4)o2)cc1,-,-,-,-
CCCN1C2CCCC1CC(NC(C)=O)C2 (centres undefined),-,-,-,-
CCC(=Nc1ccc(OC)cc1OC)c1c(O)[nH]c(=O)[nH]c1=O,-,-,-,-
O=C(Nc1ccc(C(F)(F)F)cc1)c1cccn(Cc2ccc3c(c2)OC(F)(F)O3)c1=O,-,-,-,-
Cc1cccc(OCC(=O)N2CCN(Cc3ccncc3)CC2)c1,91.9,-,-,88.5
O=C(COc1ccc(Br)cc1)N1CCN(Cc2ccncc2)CC1,82.8,-,-,62.8
CC(C)Oc1cccc(NC(=O)c2cccn(Cc3ccc4c(c3)OC(F)(F)O4)c2=O)c1,-,-,-,84.2
O=C(COC(=O)Cc1ccccc1)Nc1ncc(Cl)cc1Cl,57.7,-,-,-
